Inconclusive results are not listed. Unmarked numbers belong to inactive results. Calls come from the whole dose curve; as a rule, active = well fitted inhibition curve with a large enough effect; inconclusive = small, poorly fitted or top-dose-only effect; inactive = flat fitted curve, though single readings scatter.
% is set by controls: 0 for no effect and ±100 for the full control effect.

One assay in a line: Drug repurposing screens with cells derived from glioblastoma tumor samples (AID 1345199). Note: nearly all actives have a fitted effect of over 40% in size. To be noted: GBM patient neurospheres viability, ATP luminescence, 48 h; at 46 µM (top of the series); tumour line A. A digest of the protocol: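 Primary testing used CD133+ neurospheres from four GBM patients, seven concentrations, 48 h exposure and ATP-based viability; confirmation added three slower-growing patient lines.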
Consider `COc1ccc(/C=N/NC(=O)c2ccncc2)c(C(=O)O)c1OC`, for which the activity, negative = cell killing was -30.2%.
Same read-out and setting: to `Cc1nc(NS(=O)(=O)c2ccc(N)cc2)nc(C)c1Br` belongs -28.7%; to `CCOC(=O)c1c[nH]c2cc(OCC(C)C)c(OCC(C)C)cc2c1=O`, -29.7%.

The same assay, now with this note: GBM patient neurospheres viability, ATP luminescence, 48 h; at 46.1 µM (top of the series); tumour line C.
Consider `CC(CCc1ccc(O)cc1)NCC(O)c1ccc(O)cc1` (stereo not given), for which the activity, negative = cell killing is 2.7%.
On the same count and under the same terms, to `CO[C@H]1C[C@H](O[C@@H]2/C(C)=C/C[C@@H]3C[C@@H](C[C@]4(CC[C@H](C)[C@@H](C5CCCCC5)O4)O3)OC(=O)[C@@H]3C=C(C)/C(=N/O)[C@H]4OC/C(=C\C=C\[C@@H]2C)[C@]43O)O[C@@H](C)[C@@H]1O` belongs -8.72%; to `O=C(/C=C/c1cccc(F)c1)NC1CC1`, -17.9%; to `CC[C@H]1NC(=O)[C@@H](NC(=O)c2ncccc2O)[C@@H](C)OC(=O)[C@H](c2ccccc2)NC(=O)[C@@H]2CC(=O)CCN2C(=O)[C@H](Cc2ccccc2)N(C)C(=O)[C@@H]2CCCN2C1=O`, -11%.
`C[Se]CC[C@H](N)C(=O)O`: the activity, negative = cell killing was -22.8%.
The same measure, in the same setting: to `CC(C)(C)C(=O)OCC(=O)[C@H]1CC[C@H]2[C@@H]3CCC4=CC(=O)CC[C@]4(C)[C@H]3CC[C@]12C` belongs 0.589%; to `NC(=O)[C@@H]1C[C@]2(NC(=O)NC2=O)c2cc(F)ccc2O1`, -17.3%.
With `Cc1cc(=O)c(C(=O)N[C@@H](C(=O)N[C@@H]2C(=O)N3C(C(=O)O)=C(CSc4nnnn4C)CS[C@H]23)c2ccc(O)cc2)c[nH]1`, the activity, negative = cell killing is -6.97%.
Same read-out and setting: the same measure for `FC(F)(F)COCC(F)(F)F`: -24.2%; for `O=C(OC[C@H]1O[C@](O)(COC(=O)c2cccnc2)[C@@H](OC(=O)c2cccnc2)[C@@H]1OC(=O)c1cccnc1)c1cccnc1`: -25.9%.
Same read-out and setting: to `Cc1ncc(COP(=O)(O)O)c(CN)c1O` belongs -23.4%; to `O=C(O)/C=C/C(=O)Nc1ccc(S(=O)(=O)Nc2nccs2)cc1`, -5.24%; to `CCN(CC)C(=O)[C@]1(c2ccccc2)C[C@@H]1CN`, -22.9%.
As for `O=S(=O)(O)CCCS(=O)(=O)O`, the activity, negative = cell killing is -13.4%.
On the same count and under the same terms, the same measure for `O=C(O)COc1ccccc1/C=N/NC(=O)c1ccncc1`: -10.4%; for `NC(=O)Oc1ccc(Cc2ccccc2)cc1`: -22.5%.
Take `COc1ccc2cc([C@H](C)CO)ccc2c1`: the activity, negative = cell killing is -21.2%.
On the same count and under the same terms, to `c1ccc2c(c1)OCC(CN1CCCCC1)O2` (stereo not given) belongs -13%; to `CCCCCCCCCCCCCCCCCCCCCC(=O)Nc1ccn([C@@H]2O[C@H](CO)[C@@H](O)[C@@H]2O)c(=O)n1`, -16.8%.
In the case of `CC(=O)N[C@@H]([C@@H](O)[C@H](O)[C@H](O)CO)[C@@H](O)CC(=O)C(=O)O`, the activity, negative = cell killing is -14.1%.
Same read-out and setting: to `C[C@H](O)CN(C)C` belongs -13.2%; to `CCCCCCCCCCCCCCCCCCOCC(COP(=O)([O-])OCC[N+](C)(C)C)OC` (stereo not given), -1.43%.
Still for that read-out and setting: to `COc1ccc(/C=C/C(=O)O)cc1` belongs 9.31%; to `CC1=C[C@H](O)CC(C)(C)[C@H]1/C=C/C(C)=C/C=C/C(C)=C/C=C/C=C(C)/C=C/C=C(C)/C=C/C1=C(C)C[C@@H](O)CC1(C)C`, -27.4%; to `O=C1CC[C@@H](C(=O)N[C@H]2C[C@@H]2c2ccccc2)N1`, 4.74%.
On the same count and under the same terms, to `CC12CCC(C1)C(C)(C)C2=O` (stereo not given) belongs 19.6%.
As to `C[C@@H](O)[C@H]1C(=O)N2C(C(=O)[O-])=C(SC3Cn4cnc[n+]4C3)[C@H](C)[C@H]12` (stereo not given in full), the activity, negative = cell killing is -6.91%.

The values above are taken from PubChem BioAssay (NCATS).
